Reference: PubChem BioAssay (Tox21)
Records with an inconclusive call do not appear. Activity calls are given as the source filed them. Unless noted, calls follow the shape of the dose curve; as a rule, active = well fitted curve in the direction sought with a large enough effect in the repeat runs; inconclusive = weak or mixed curves; inactive = no such curve, though single readings can be large; an effect the other way counts as inactive or inconclusive.

Experiments:
[1] = biological target: Peroxisome proliferator-activated receptor delta (Homo sapiens) (UniProt Q03181); test: qHTS assay to identify small molecule agonists of the peroxisome proliferator-activated receptor delta (PPARd) signaling pathway (AID 743212; calls by dose curve;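 also: HEK293H cells with PPARd UAS beta-lactamase reporter GeneBLAzer system; % is scaled to controls: 0 for no effect and ±100 for the full control effect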)
Summary of the method: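 Steps: seed PPARd-bla HEK293H cells; incubate 5 h, 37 C, 5% CO2; add compounds in DMSO; incubate, 37 C; add LiveBLAzer B/G FRET substrate; hold 2 h at room temperature; measure fluorescence.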

[2] = qHTS assay to identify small molecule antagonists of the peroxisome proliferator-activated receptor delta (PPARd) signaling pathway - cell viability counter screen (AID 743213); also: % is scaled to controls: 0 for no effect and ±100 for the full control effect; nearly all actives have a fitted effect of over 50% in size
Summary of the method: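 Same-well viability: cells pre-incubated 5 h, dosed with compound plus 300 nM L165041, kept 17 h at 37 C, FRET substrate 2 h RT, then CellTiter-Glo 30 min RT and luminescence.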

[3] = qHTS assay to identify small molecule antagonists of the farnesoid-X-receptor (FXR) signaling pathway - cell viability counter screen (AID 743221; active = well fitted cell-killing curve with a large enough effect in the repeat runs, not every such curve was filed as active; also: % is scaled to controls: 0 for no effect and ±100 for the full control effect; nearly all actives have a fitted effect of over 50% in size)
Summary of the method: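 Luminescence from CellTiter-Glo measures cytotoxicity in GeneBLAzer FXR-UAS-bla HEK 293T cells. Cells were exposed to compounds with 50 uM chenodeoxycholic acid (final) for 16 h at 37 C, in wells also used for the reporter readout.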

[4] = biological target: Vitamin D3 receptor (Homo sapiens) (UniProt P11473); test: qHTS assay to identify small molecule agonists of the vitamin D receptor (VDR) signaling pathway (AID 743222; calls by dose curve; also: % is scaled to controls: 0 for no effect and ±100 for the full control effect)
Summary of the method: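 Fluorescence from cleaved LiveBLAzer B/G FRET substrate served as readout. VDR-bla cells had been treated 16 h at 37C with test compounds in DMSO, following a 4 h settling period, and substrate was loaded for 2 h at RT.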

[5] = biological target: Vitamin D3 receptor (Homo sapiens) (UniProt P11473); test: qHTS assay to identify small molecule antagonists of the vitamin D receptor (VDR) signaling pathway (AID 743223; active = well fitted inhibition curve with a large enough effect in the signal ratio in the repeat runs, not every such curve was filed as active; the % refers to the signal ratio; also: % is scaled to controls: 0 for no effect and ±100 for the full control effect)
Summary of the method: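 Antagonist mode uses 1alpha,25-dihydroxyvitamin D3 at 3 nM final as stimulus. VDR-bla cells receive compounds in DMSO, incubate 16 h at 37C, then a beta-lactamase FRET substrate for 2 h at room temperature before fluorescence measurement.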

[6] = qHTS assay to identify small molecule agonists of the vitamin D receptor (VDR) signaling pathway - cell viability counter screen (AID 743224); also: series mostly up to about 63 µM; % is scaled to controls: 0 for no effect and ±100 for the full control effect; nearly all actives have a fitted effect of over 50% in size
Summary of the method: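 Compounds were pin-transferred onto VDR-bla cells plated 4 h earlier; following 16 h incubation at 37C, cell viability was quantified by CellTiter-Glo luminescence after 30 min at room temperature.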

[7] = qHTS assay to identify small molecule antagonists of the vitamin D receptor (VDR) signaling pathway - cell viability counter screen (AID 743225); also: % is scaled to controls: 0 for no effect and ±100 for the full control effect; nearly all actives have a fitted effect of over 50% in size
Summary of the method: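 Read-out: CellTiter-Glo luminescence measured 30 min after reagent addition at room temperature. Cells were VDR-bla HEK 293T exposed 16 h at 37C, 5% CO2, to compound with 3 nM final calcitriol agonist.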

[8] = qHTS assay to identify small molecule agonists of the NFkB signaling pathway - cell viability counter screen (AID 1159515; calls by dose curve; also: series mostly up to about 61 µM; % is scaled to controls: 0 for no effect and ±100 for the full control effect; nearly all actives have a fitted effect of over 55% in size)
Summary of the method: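 Parallel cytotoxicity counter screen in ME-180 cells carrying an NFkB-response-element beta-lactamase reporter, 2,000 cells/well. Compound exposure lasted 5 hr at 37 C, 5% CO2. Cell viability was quantified by CellTiter-Glo luminescence.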

[9] = qHTS assay to identify small molecule agonists of the endoplasmic reticulum stress response signaling pathway - cell viability counter screen (AID 1159517; calls by dose curve)
Summary of the method: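 After overnight attachment, ESRE-bla HeLa cells were treated with Tox21 library compounds for 5 hr. CellTiter-Glo luminescence, read 30 min post-addition at room temperature, reported viability.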

[10] = qHTS assay to identify small molecule antagonists of the retinoid-related orphan receptor gamma (ROR-gamma) signaling pathway - cell viability counter screen (AID 1159520)
Summary of the method: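 Cytotoxicity was read from cellular ATP (CellTiter-Glo luminescence) after 16 hr at 37 C with 1 uM doxycycline induction. The inducer was added 2 hr after compound transfer to Tet-on ROR gamma CHO cells.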

[11] = biological target: Nuclear receptor ROR-gamma (Homo sapiens) (UniProt P51449); test: qHTS assay to identify small molecule antagonists of the retinoid-related orphan receptor gamma (ROR-gamma) signaling pathway (AID 1159521)
Summary of the method: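 CHO Tet-on RORγ, RORE-luc reporter. Cpd 2 h pre-incubation, then dox hyclate 1 uM final, 16 h, 37 C/5% CO2. ONE-Glo luminescence; decrease = antagonist.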

[12] = qHTS assay to identify small molecule agonists of the AP-1 signaling pathway - cell viability counter screen (AID 1159525; calls by dose curve; also: nearly all actives have a fitted effect of over 55% in size)
Summary of the method: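 Intracellular ATP by Cell Titer Glo luminescence (30 min, RT) in the same ME-180 AP-1-bla wells after the 5 h compound exposure at 37 °C. Normalised to tetra n-octyl ammonium bromide and DMSO controls.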

[13] = qHTS assay to identify small molecule agonists of the AP-1 signaling pathway (AID 1159526; calls by dose curve; also: % is scaled to controls: 0 for no effect and ±100 for the full control effect)
[14] = biological target: Retinoic acid receptor RXR-alpha (Homo sapiens) (UniProt P19793); test: qHTS assay to identify small molecule agonists of the RXR signaling pathway (AID 1159527; calls by dose curve; also: nearly all actives have a fitted effect of over 35% in size; also: potency is read from the fitted curve at half-maximal effect)
Summary of the method: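 Read-out: beta-lactamase FRET ratio (405 nm excitation, 460 and 530 nm emission) after 2 hr substrate loading at room temperature. Cells were RXR-alpha-UAS-bla HEK 293T treated with compounds for 16 hr in 2% charcoal-stripped FBS medium.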

[15] = qHTS assay to identify small molecule agonists of the RXR signaling pathway - cell viability counter screen (AID 1159529); also: nearly all actives have a fitted effect of over 50% in size; also: potency is read from the fitted curve at half-maximal effect
Summary of the method: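 HEK 293T RXRa-bla cells, 2% CS-FBS; 5 h settle; cpd 16 h 37 C, 5% CO2; CellTiter-Glo 30 min RT, luminescence. Tetraoctyl ammonium bromide as positive control.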

[16] = biological target: Peroxisome proliferator-activated receptor delta (Homo sapiens) (UniProt Q03181); test: qHTS assay to identify small molecule antagonists of the peroxisome proliferator-activated receptor delta (PPARd) signaling pathway (AID 743215; active = well fitted inhibition curve with a large enough effect in the signal ratio in the repeat runs, not every such curve was filed as active; the % refers to the signal ratio)
Summary of the method: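 Plated HEK293H PPARd-bla cells rested 5 h at 37 C and 5% CO2. Compound, then agonist L165041 at 300 nM final, was added; 17 h at 37 C followed. Substrate loading, 2 h room temperature, fluorescence measured.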

[17] = biological target: Bile acid receptor (Homo sapiens) (UniProt Q96RI1); test: qHTS assay to identify small molecule antagonists of the farnesoid-X-receptor (FXR) signaling pathway (AID 743217; active = well fitted inhibition curve with a large enough effect in the signal ratio in the repeat runs, not every such curve was filed as active; the % refers to the signal ratio; also: % is scaled to controls: 0 for no effect and ±100 for the full control effect)
Summary of the method: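 Screen of the Tox21 10K library in quantitative HTS format using FXR-UAS-bla HEK 293T reporter cells. Agonist chenodeoxycholic acid, 50 uM final, added with compounds; 16 h incubation at 37 °C; beta-lactamase FRET fluorescence measured.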

[18] = qHTS assay to identify small molecule agonists of the farnesoid-X-receptor (FXR) signaling pathway - cell viability counter screen (AID 743218); also: % is scaled to controls: 0 for no effect and ±100 for the full control effect; nearly all actives have a fitted effect of over 45% in size
Summary of the method: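 Viability of FXR-bla HEK 293T cells is measured by ATP-based CellTiter-Glo luminescence following 16 h compound treatment at 37 C and a prior 2 h room-temperature beta-lactamase substrate step.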

[19] = biological target: Bile acid receptor (Homo sapiens) (UniProt Q96RI1); test: qHTS assay to identify small molecule agonists of the farnesoid-X-receptor (FXR) signaling pathway (AID 743220; active = well fitted activation curve with a large enough effect in the signal ratio in the repeat runs, not every such curve was filed as active; the % refers to the signal ratio; also: % is scaled to controls: 0 for no effect and ±100 for the full control effect)
Summary of the method: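 FXR-UAS-bla HEK 293T cells carrying a UAS-driven beta-lactamase reporter were plated for 5 h at 37C/5% CO2, then exposed to DMSO-dissolved Tox21 10K compounds for 16 h at 37C. A LiveBLAzer B/G FRET substrate was loaded for 2 h at room temperature before fluorescence reading.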

Chain of Bile acid receptor (Homo sapiens) (Q96RI1 whole entry, looked up): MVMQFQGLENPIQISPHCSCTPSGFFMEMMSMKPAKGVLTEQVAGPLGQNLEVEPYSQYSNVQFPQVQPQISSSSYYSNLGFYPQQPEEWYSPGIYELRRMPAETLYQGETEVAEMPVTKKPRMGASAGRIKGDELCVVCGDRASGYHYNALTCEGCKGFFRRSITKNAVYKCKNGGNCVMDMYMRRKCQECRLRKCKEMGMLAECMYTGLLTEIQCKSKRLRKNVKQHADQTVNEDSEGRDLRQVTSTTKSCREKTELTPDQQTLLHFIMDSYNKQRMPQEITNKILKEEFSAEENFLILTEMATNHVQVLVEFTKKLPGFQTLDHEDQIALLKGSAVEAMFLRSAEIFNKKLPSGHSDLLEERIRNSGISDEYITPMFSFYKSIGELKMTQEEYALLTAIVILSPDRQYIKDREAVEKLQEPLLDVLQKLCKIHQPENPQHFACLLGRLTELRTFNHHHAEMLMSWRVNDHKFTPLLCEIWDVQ
Chain of Peroxisome proliferator-activated receptor delta (Homo sapiens) (Q03181 whole entry, looked up): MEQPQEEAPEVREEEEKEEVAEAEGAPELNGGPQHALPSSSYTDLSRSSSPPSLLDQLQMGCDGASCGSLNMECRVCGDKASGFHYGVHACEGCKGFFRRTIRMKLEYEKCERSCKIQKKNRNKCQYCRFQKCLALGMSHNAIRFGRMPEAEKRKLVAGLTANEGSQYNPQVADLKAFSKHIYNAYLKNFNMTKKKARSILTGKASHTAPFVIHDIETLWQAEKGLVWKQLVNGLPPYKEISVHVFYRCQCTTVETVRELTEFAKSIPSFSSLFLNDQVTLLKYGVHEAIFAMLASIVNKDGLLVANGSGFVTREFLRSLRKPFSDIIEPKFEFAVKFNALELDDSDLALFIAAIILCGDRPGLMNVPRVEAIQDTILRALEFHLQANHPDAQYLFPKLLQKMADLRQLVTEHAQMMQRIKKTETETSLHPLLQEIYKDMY
Chain of Retinoic acid receptor RXR-alpha (Homo sapiens) (P19793 whole entry, looked up): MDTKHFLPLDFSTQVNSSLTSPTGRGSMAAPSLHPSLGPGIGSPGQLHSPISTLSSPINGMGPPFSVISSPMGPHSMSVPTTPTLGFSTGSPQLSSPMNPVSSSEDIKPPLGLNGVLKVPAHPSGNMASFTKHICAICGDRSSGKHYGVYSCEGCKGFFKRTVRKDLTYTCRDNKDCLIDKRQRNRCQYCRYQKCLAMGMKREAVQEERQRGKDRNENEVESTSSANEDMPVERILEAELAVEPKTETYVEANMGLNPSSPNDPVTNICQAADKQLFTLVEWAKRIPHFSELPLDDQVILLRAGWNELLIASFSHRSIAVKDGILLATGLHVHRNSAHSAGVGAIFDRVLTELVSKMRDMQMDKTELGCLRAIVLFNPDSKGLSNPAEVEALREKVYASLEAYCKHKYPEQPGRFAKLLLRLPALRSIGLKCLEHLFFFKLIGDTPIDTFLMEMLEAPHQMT
Chain of Vitamin D3 receptor (Homo sapiens) (P11473 whole entry, looked up): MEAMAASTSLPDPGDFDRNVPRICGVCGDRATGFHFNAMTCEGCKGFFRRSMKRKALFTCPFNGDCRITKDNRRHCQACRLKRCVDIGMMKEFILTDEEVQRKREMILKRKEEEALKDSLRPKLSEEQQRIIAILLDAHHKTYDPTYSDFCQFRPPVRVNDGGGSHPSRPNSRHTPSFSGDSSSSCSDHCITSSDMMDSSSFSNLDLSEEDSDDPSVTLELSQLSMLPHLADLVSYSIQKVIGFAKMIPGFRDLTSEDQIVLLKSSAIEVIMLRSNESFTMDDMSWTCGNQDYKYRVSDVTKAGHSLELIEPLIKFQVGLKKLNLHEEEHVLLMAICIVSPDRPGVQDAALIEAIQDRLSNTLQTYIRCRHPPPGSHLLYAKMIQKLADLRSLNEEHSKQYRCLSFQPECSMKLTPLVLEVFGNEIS

CCCCCCCCCCCCCC(=O)OCC
inactive: outcome [1] | outcome [2] | outcome [3] | outcome [4] | outcome [5] | outcome [6] | outcome [7] | outcome [8] | outcome [9] | outcome [10] | outcome [11] | outcome [12] | Potency [13] | Potency [14] | Potency [15]

NCC1CCC(C(=O)Oc2ccc(CCC(=O)O)cc2)CC1 (centres undefined)
inactive: outcome [2] | outcome [16] | outcome [17] | outcome [18] | outcome [19] | outcome [3] | outcome [4] | outcome [5] | outcome [6] | outcome [8] | outcome [9] | outcome [10] | outcome [11] | Potency [13] | Potency [14] | Potency [15]

CCc1ccc(CC)cc1
inactive: outcome [2] | outcome [18] | outcome [4] | outcome [5] | outcome [6] | outcome [8] | outcome [9] | outcome [10] | outcome [11] | outcome [12] | Potency [13] | Potency [14] | Potency [15]

CCOCCOCCOC(C)=O
inactive: outcome [1] | outcome [2] | outcome [16] | outcome [17] | outcome [18] | outcome [19] | outcome [4] | outcome [6] | outcome [7] | outcome [8] | outcome [9] | outcome [10] | outcome [11] | outcome [12] | Potency [13] | Potency [14]

Cc1ccc(O)c([N+](=O)[O-])c1
active: Potency [15] 24.8 µM
inactive: outcome [1] | outcome [2] | outcome [16] | outcome [17] | outcome [18] | outcome [19] | outcome [3] | outcome [4] | outcome [5] | outcome [6] | outcome [7] | outcome [8] | outcome [9] | outcome [11] | outcome [12] | Potency [13] | Potency [14]

CCCCCC(CC)OC(=O)CCCOc1ccc(Cl)cc1Cl (centres undefined)
active: Potency [14] 4.35 µM
inactive: outcome [1] | outcome [2] | outcome [16] | outcome [18] | outcome [3] | outcome [4] | outcome [5] | outcome [6] | outcome [7] | outcome [8] | outcome [9] | outcome [10] | outcome [11] | outcome [12] | Potency [13] | Potency [15]

NC[C@H]1O[C@H](O[C@H]2[C@H](O)[C@@H](O[C@H]3O[C@H](CO)[C@@H](O)[C@H](N)[C@H]3O)[C@H](N)C[C@@H]2N)[C@H](N)[C@@H](O)[C@@H]1O
inactive: outcome [2] | outcome [18] | outcome [3] | outcome [4] | outcome [5] | outcome [7] | outcome [8] | outcome [9] | activity, negative = cytotoxicity [10] 0.5% [at 19 µM] | activity change, negative = inhibition [11] -19.4% [at 19 µM] | viability change, negative = cytotoxic [12] 1.49% [at 15.8 µM] | activation [13] 0.424% [at 15.8 µM] | activation [14] 4.18% [at 15.8 µM] | activity change, negative = cytotoxicity [15] 3.13% [at 15.8 µM]

CNCCc1ccccn1
inactive: outcome [2] | outcome [18] | outcome [3] | outcome [6] | outcome [7] | outcome [8] | outcome [9] | outcome [10] | outcome [11] | outcome [12] | Potency [13] | Potency [14]

CCCCCCCCCCCC(C)=O
inactive: outcome [1] | outcome [2] | outcome [17] | outcome [18] | outcome [19] | outcome [3] | outcome [4] | outcome [7] | outcome [8] | outcome [10] | outcome [11] | Potency [13] | Potency [14] | Potency [15]

CCC(C)SSC(C)CC (centres undefined)
inactive: outcome [2] | outcome [18] | outcome [3] | outcome [4] | outcome [5] | outcome [6] | outcome [8] | outcome [9] | outcome [10] | outcome [11] | outcome [12] | Potency [13] | Potency [14] | Potency [15]
